# Results: PMC7819943, “Rice protein-binding microarrays: a tool to detect cis-acting elements near promoter regions in rice”
# Over roughly 68,000 sequences, “fluorescence intensity (a.u.)” has its median near 9,100; the highest 2% begin near 16,000. What follows is part of a selection rich in the highest values, with near analogues and random picks from the rest.
# Target: OsWRKY34 (Oryza sativa, UniProt Q0JBA9 1-250)
# Assay: protein-binding microarray (RPBM); PBS, 2% BSA, 51.3 ng/ul salmon testes DNA, 50 uM zinc acetate, 200 nM TF, 25 C, 1 h; high values mean tight binding
# Details: protein: recombinant; tags: N-terminal polyhistidine and DsRed monomer fusion (pET32a); label: CyDye5-dUTP incorporated in the synthesized complementary strand; 3' TTTTT single-stranded linker to array surface; dsDNA, one strand shown
# Method in brief: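 Polyhistidine-tagged DsRed fusions of transcription factors, joined at the N-terminus, were expressed in E. coli BL21-CodonPlus and isolated on Ni–NTA. They were incubated at 200 nM for 1 h at 25 °C on a custom Agilent array, double-stranded and BSA-blocked, in PBS with 2% BSA, salmon testes DNA and 50 µM zinc acetate. The binding signal is per-feature fluorescence intensity (arbitrary units) read on an Axon 4000B scanner after washing.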
# Sequence of OsWRKY34 (Q0JBA9 entry or part of it): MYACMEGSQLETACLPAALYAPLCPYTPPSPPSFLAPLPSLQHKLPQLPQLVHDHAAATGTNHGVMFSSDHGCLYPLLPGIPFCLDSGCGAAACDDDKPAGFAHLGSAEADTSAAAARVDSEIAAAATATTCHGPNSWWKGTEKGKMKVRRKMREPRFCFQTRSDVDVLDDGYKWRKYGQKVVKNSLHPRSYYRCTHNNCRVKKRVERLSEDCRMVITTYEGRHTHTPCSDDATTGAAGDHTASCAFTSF
row,Sequence,binding signal
1,CTCTCGTTGTTTTTGCTCTTTTGGGTTCGCTCGGAAGATGCGGAGTCACCTAGTGCAG,8490 fluorescence intensity (a.u.)
2,TTCTATGTTGTGGTTCTGTGTTTTACACTTCAGTTTTGTTCGGAGTCACCTAGTGCAG,8030 fluorescence intensity (a.u.)
3,GTTGACGTCTCCCAAGTGCCACACCCGCCGCCACGTCACTCGGAGTCACCTAGTGCAG,8880 fluorescence intensity (a.u.)
4,ATATCGAAATTGATGCTTGACCAGTCAACACTACTTAATCCGGAGTCACCTAGTGCAG,9070 fluorescence intensity (a.u.)
5,CGGGAGGAGGGAGGTTGTTTCGTCTGGGGTTTGATTGGGACGGAGTCACCTAGTGCAG,18200 fluorescence intensity (a.u.)
6,ATCCTCTCCCGCACCAGCTATAAACCGCCACACGCCCTCGCGGAGTCACCTAGTGCAG,8650 fluorescence intensity (a.u.)
7,AGGGGAGAGGAGGGGAGGCGGCGCGGCGGCGAGGAGGGGACGGAGTCACCTAGTGCAG,10200 fluorescence intensity (a.u.)
8,AGCCTATTTCATTTGATATATCATGGTGCATGATCTAATTCGGAGTCACCTAGTGCAG,11100 fluorescence intensity (a.u.)
9,ATTTTGCCCCTTGTTGATCACCACAGAAGAACATGTGCTACGGAGTCACCTAGTGCAG,9790 fluorescence intensity (a.u.)
10,GTTGGGTGGGTTTCCCGTCTCCTTCCGATTGCTGAGTAGCCGGAGTCACCTAGTGCAG,19100 fluorescence intensity (a.u.)
11,TTCGCGCGCTGCTCGCTCGCTTGGTTGGTTGGTTGATTGCCGGAGTCACCTAGTGCAG,15200 fluorescence intensity (a.u.)
12,CTGCTGCCGCCGCCTCCTGGCCGCCGCCGCGGCGAGCGCGCGGAGTCACCTAGTGCAG,8280 fluorescence intensity (a.u.)
13,GGTTGGTGACGCGTTGTTGTTTGTTCCTCAAATTTGTTCTCGGAGTCACCTAGTGCAG,16500 fluorescence intensity (a.u.)
14,AGACCAAGCCATATCACCTTATGTAATTTCTTTATGTGCTCGGAGTCACCTAGTGCAG,9010 fluorescence intensity (a.u.)
15,GAATCTGCTTCTCATTCTTTTTTTCTTGCTGATCATCATGCGGAGTCACCTAGTGCAG,10200 fluorescence intensity (a.u.)
16,AACTTGCGAAAATTTGACTATCAATTAGCTGGGCGATTGACGGAGTCACCTAGTGCAG,32700 fluorescence intensity (a.u.)
17,CCGCCGCTACTCTCCATCATTTCAGTTTTCTCTCGAGTCACGGAGTCACCTAGTGCAG,10200 fluorescence intensity (a.u.)
18,GGTTGTGTTCTTGTTGGCGAGGAGGAGAGAGGGGTGGGGTCGGAGTCACCTAGTGCAG,14700 fluorescence intensity (a.u.)
19,ATACAACTTCGTCTGGCGCCCTCAATCGATCTCGCTCTATCGGAGTCACCTAGTGCAG,9870 fluorescence intensity (a.u.)
20,TGTTCTTGAGTTGCTTATATATGGCCTTCTAGCTCAGCTCCGGAGTCACCTAGTGCAG,8540 fluorescence intensity (a.u.)
21,TCTGAGTGGTTCTCTGGGCGTTGTTGGTGCGTTCTTGATCCGGAGTCACCTAGTGCAG,8900 fluorescence intensity (a.u.)
22,CCGTATTTGAATATATGACGCCGTTGACTTTTTAACTAATCGGAGTCACCTAGTGCAG,17900 fluorescence intensity (a.u.)

row,Sequence,binding signal
1,GCCGCGCACGCCGTCATCTCTTTTTCGTTCCATACTTCTCCGGAGTCACCTAGTGCAG,10700 fluorescence intensity (a.u.)
2,GCCGGCTAAACTGGCTTATTGTACTTGCTCTTACTTGACTCGGAGTCACCTAGTGCAG,9430 fluorescence intensity (a.u.)
3,CGCCGTTGACTTTTTAAAATTTGTTTGACCGTTCGTCTTACGGAGTCACCTAGTGCAG,30700 fluorescence intensity (a.u.)
4,TTTTTCCCTGAAGCTCCTGTGTGTCATCTCTCTTTTTCTTCGGAGTCACCTAGTGCAG,11100 fluorescence intensity (a.u.)
5,GGTCGTCGTCTTTGCATTGTCTCCTTGTCCGGTACGTTGGCGGAGTCACCTAGTGCAG,9400 fluorescence intensity (a.u.)
6,ATTTCTAAATATTTGACGTCGTTGACTTTTTTAAACATGTCGGAGTCACCTAGTGCAG,26800 fluorescence intensity (a.u.)
7,AACAAAAGCACCCCTGTCCGATCCTATATTTGTTGCAGTTCGGAGTCACCTAGTGCAG,9240 fluorescence intensity (a.u.)
8,GCCTGGCGCGCCTCTCCTGCTCTGTTGGACCGCCGCGCCCCGGAGTCACCTAGTGCAG,12000 fluorescence intensity (a.u.)
9,TTTTTGTTTTTTAATTGTGGAGTTTGGGAGGAGGAGGGGACGGAGTCACCTAGTGCAG,9870 fluorescence intensity (a.u.)
10,GTTCCTTTCAGAAACTGGCATTCGAGTTTTGAGTTTCTCGCGGAGTCACCTAGTGCAG,8720 fluorescence intensity (a.u.)
11,GGCACGGTTTGAACGCATTACCCATTCCCCGTTTGACTTCCGGAGTCACCTAGTGCAG,12800 fluorescence intensity (a.u.)
12,GGCCGCGGCGGTGCGACGAAGAGCGGCGTCGGACAAGGGCCGGAGTCACCTAGTGCAG,35900 fluorescence intensity (a.u.)
13,TCGAAATGTTTGACACCGTTGACTTTTTAGCATATGTTTGCGGAGTCACCTAGTGCAG,33700 fluorescence intensity (a.u.)
14,GAGGGGAGGAAGAAGAGGTGGGTGAGAATGACACGTGGGGCGGAGTCACCTAGTGCAG,10600 fluorescence intensity (a.u.)
15,TATCTAAATATTTGACGCCGTTGACTTTTTAAAACATGTTCGGAGTCACCTAGTGCAG,30900 fluorescence intensity (a.u.)
16,TTATGGGTATGTCACCAGGGGTTTAATCTTTCATTTTCAACGGAGTCACCTAGTGCAG,12300 fluorescence intensity (a.u.)
17,AAGCGGTACCATGGGCGGGAGGGTATTTCTGTCCTTTTGTCGGAGTCACCTAGTGCAG,17600 fluorescence intensity (a.u.)
18,ACATACCTCGTGCGGCCAGTCGCCTGTTACAAACTCCATTCGGAGTCACCTAGTGCAG,8270 fluorescence intensity (a.u.)
19,TGTAGCTTACTGCTTTGGTTTGGGCTGGTTGTGGATTGGACGGAGTCACCTAGTGCAG,11900 fluorescence intensity (a.u.)
20,TTTGGTCAAACTTAAAAAAGTTTGACTACAACTAAATTCACGGAGTCACCTAGTGCAG,8740 fluorescence intensity (a.u.)
21,TGGCGGATTGATCTGGAGGTGGGCTTGTTGGGGTTGCTGTCGGAGTCACCTAGTGCAG,18200 fluorescence intensity (a.u.)
22,TGGCGGCGTGGAGCCGCGAGGGCGGTGGCGGCGGGGAGTTCGGAGTCACCTAGTGCAG,10400 fluorescence intensity (a.u.)
